Data reported in PubChem BioAssay (EPA / NIEHS).
Where “and” joins values, the source holds several entries; their conditions need not be identical. Identical values can stand only once. Records with an inconclusive call do not appear. The source holds several records for some structures; these can differ, active in one and inactive in another. Calls of active or inactive are those of the source. Rule for the calls: active = hit-call score of the fitted dose curve at least 0.9, where 1 is the maximum; inconclusive = response in the unintended direction; inactive = score below 0.9.

target: human Peroxisome Proliferator-activated Receptor alpha (PPARa), PPARA (gene 5465) (UniProt Q07869); test: ATG_PPARa_TRANS: Attagene TRANS-FACTORIAL HepG2 Assay for human Peroxisome Proliferator-activated Receptor alpha (PPARa) (AID 2283001);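 for AC50: potency for gain of reporter signal over DMSO so agonist or activator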
Method: ATG_TRANS is a cell-based, multiplexed-readout assay that uses HepG2, a human liver cell line, with measurements taken at 24 hours after chemical dosing in a 24-well plate.ATG_PPARa_TRANS is one of 30 assay component(s) measured or calculated from the ATG_TRANS assay. It is designed to make measurements of mRNA induction, a form of inducible reporter, as detected with fluorescence intensity signals by Reverse transcription polymerase chain reaction (RT-PCR) and Capillary electrophoresis technology.Data from the assay component ATG_PPARa_TRANS was analyzed into 1 assay endpoint. This assay endpoint, ATG_PPARa_TRANS, was analyzed in the positive analysis fitting direction relative to DMSO as the negative control and baseline of activity. Using a type of inducible reporter, measures of mRNA for gain-of-signal activity can be used to understand the reporter gene at the transcription factor-level as they relate to the gene PPARA. Furthermore, this assay endpoint can be referred to as a primary readout, because this assay has produced multiple assay endpoints where this one serves a reporter gene function. To generalize the intended target to other relatable targets, this assay endpoint is annotated to the nuclear receptor intended target family, where the subfamily is non-steroidal.
Human liver HepG2 cells are transiently transfected with multiple reporter transcription units (MRTUs) in 6-well plates using FuGene 6 reagent (Roche; 3 ml FuGene/1 mg DNA). The MRTU constructs are regulated by a cis-regulating element (promoter). […] A major difference between the CIS and TRANS system is that in CIS activities of endogenous TFs are measured, whereas the TRANS assay evaluates changes in activities of exogenous, chimeric NR-Gal4 proteins. […] At the end of 24 hour incubation, total RNA was isolated using TriZol reagent (Invitrogen). The isolated RNA is then reverse-transcribed using oligo(dT) primer and Mo-MLV reverse transcriptase (Invitrogen) with DNAse I (Ambion) treatment for 30 min. The one-tenth of the produced cDNA was amplified by PCR using Taq DNA polymerase (Invitrogen) and two reporter sequence-specific primers. The PCR products were fluorescently labeled by primer extension with 6-arboxyfluorescein (6-FAM) 5'-labeled reporter sequence-specific primer (2 min at 95 C, 20 s at 68 C and 10 min at 72 C) and these products were digested with 5U of HpaI (New England Biolabs) for 2h at 37 C. The fragments were purified using Qiaquick PCR columns (Qiagen), analyzed on an ABI 3130xL genetic analyzer (Applied Biosystems) with peak positions identified by using a set of X-rhodamine (ROX)-labeled MapMarker1000 molecular weight standards (BioVentures). The raw capillary electrophoresis data was processed using Attagraph software (Attagene).

Sequence of human Peroxisome Proliferator-activated Receptor alpha (PPARa), PPARA (gene 5465) (Q07869 whole entry, looked up): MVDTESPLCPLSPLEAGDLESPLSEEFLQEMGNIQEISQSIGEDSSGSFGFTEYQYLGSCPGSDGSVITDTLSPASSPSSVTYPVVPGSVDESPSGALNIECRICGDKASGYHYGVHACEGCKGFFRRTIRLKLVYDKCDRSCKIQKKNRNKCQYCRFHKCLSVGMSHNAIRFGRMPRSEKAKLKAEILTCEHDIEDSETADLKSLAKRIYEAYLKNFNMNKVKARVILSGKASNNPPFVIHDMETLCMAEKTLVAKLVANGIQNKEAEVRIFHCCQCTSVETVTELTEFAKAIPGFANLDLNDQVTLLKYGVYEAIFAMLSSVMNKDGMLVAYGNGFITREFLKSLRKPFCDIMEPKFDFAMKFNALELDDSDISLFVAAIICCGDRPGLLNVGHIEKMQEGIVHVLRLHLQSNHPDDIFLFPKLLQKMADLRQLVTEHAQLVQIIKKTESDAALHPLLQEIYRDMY

Q: `OCC(F)(F)OC(F)(F)C(F)(F)OC(F)(F)C(F)(F)OC(F)(F)F` was tested. Which outcome did it give?
A: The outcome was “inactive”.

Q: How did the outcome turn out when `O=C(O)C1C(C(=O)O)C2(Cl)C(Cl)=C(Cl)C1(Cl)C2(Cl)Cl` (stereo not given) was run?
A: The outcome was “inactive”.

Q: How did the outcome turn out when `CC(=O)CCc1ccc2c(c1)OCO2` was run?
A: The outcome was “inactive”.

Q: `O=P1(N(CCCl)CCCl)NCCCO1` (stereo not given) was tested. Which outcome did it give?
A: The outcome was “inactive”.

Q: Which outcome does the source give for `c1ccc2c(c1)Nc1ccccc1S2` here?
A: Its outcome is “inactive”.

Q: Which results are given for `O=C(O)C(F)(OC(F)(F)C(F)(F)C(F)(F)F)C(F)(F)F` (stereo not given)?
A: AC50: 16.9 µM (active); outcome: inactive

Q: For `CCOS(=O)(=O)OCC`, which outcome is on record?
A: The outcome was “inactive”.

Q: For `CCCCC(CC)COC(=O)c1c(Br)c(Br)c(Br)c(Br)c1C(=O)OCC(CC)CCCC` (stereo not given), which outcome is on record?
A: The outcome was “inactive”.

Q: For `CC1=C(C(=O)Nc2ccccc2)S(=O)(=O)CCO1`, which outcome is on record?
A: The outcome was “inactive”.

Q: How did the outcome turn out when `CC(C)CBr` was run?
A: The outcome was “inactive”.

Q: For `COCCOCCO`, which outcome is on record?
A: The outcome was “inactive”.

Q: For `OCC1CO1` (stereo not given), which outcome is on record?
A: The outcome was “inactive”.

Q: `N#Cc1c(-c2ccc(Cl)cc2)[nH]c(C(F)(F)F)c1Br` was tested. Which outcome did it give?
A: The outcome was “inactive”.

Q: For `O=C(O)CF`, which outcome is on record?
A: The outcome was “inactive”.

Q: `c1ccc(OP(Oc2ccccc2)Oc2ccccc2)cc1` was tested. Which outcome did it give?
A: The outcome was “inactive”.

Q: For `O=C(O)C(F)(F)OC(F)(F)C(F)(F)OC(F)(F)C(=O)O`, which outcome is on record?
A: Its outcome is “inactive”.

Q: With `N#C/C=C/c1ccccc1` as the molecule, how does the outcome read?
A: Its outcome is “inactive”.

Q: With `COC(=O)C(F)(F)C(F)(F)OC(F)(C(F)(F)F)C(F)(F)OC(F)=C(F)F` (stereo not given) as the molecule, how does the AC50 read?
A: Its AC50 is 8.47 µM (active) and 26 µM (active) and 10.1 µM (active).

Q: Which outcome does the source give for `CCN(CC)c1ccccc1` here?
A: The outcome was “inactive”.

Q: With `CC(=O)c1ccc(-c2ccccc2)cc1` as the molecule, how does the outcome read?
A: Its outcome is “inactive”.

Q: For `O=C(O)C(F)(F)OC(F)(F)C(F)(F)OC(F)(F)F`, which AC50 is on record?
A: The AC50 was 17.9 µM (active) and 15.4 µM (active).

Q: `CCOP(=S)(OCC)SCS(=O)(=O)CC` was tested. Which outcome did it give?
A: The outcome was “inactive”.

Q: `O=C(O)C=CC(F)(C(F)(F)F)C(F)(F)F` was tested. Which outcome did it give?
A: Its outcome is “inactive”.

Q: With `Cc1ccc([N+](=O)[O-])cc1C` as the molecule, how does the outcome read?
A: The outcome was “inactive”.

Q: Which outcome does the source give for `CCCCCCCc1ccc(O)cc1` here?
A: The outcome was “inactive”.

Q: Which outcome does the source give for `O=S(=O)(F)C(F)(F)C(F)(F)C(F)(F)C(F)(F)C(F)(F)C(F)(F)C(F)(F)C(F)(F)F` here?
A: Its outcome is “inactive”.

Q: How did the outcome turn out when `Oc1ccccc1Br` was run?
A: The outcome was “inactive”.

Q: `[N-]=[N+]=[N-]` was tested. Which outcome did it give?
A: The outcome was “inactive”.

Q: With `CCOC(=O)c1ccccc1C(=O)OCC` as the molecule, how does the outcome read?
A: Its outcome is “inactive”.

Q: With `c1ccc2c(c1)sc1ccccc12` as the molecule, how does the outcome read?
A: Its outcome is “inactive”.

Q: Which outcome does the source give for `O=NN1CCCC1` here?
A: The outcome was “inactive”.

Q: How did the outcome turn out when `O=c1[nH]c2ccccc2c(=O)o1` was run?
A: The outcome was “inactive”.

Q: For `CCC1(c2ccccc2)C(=O)N=C(O)NC1=O` (stereo not given), which outcome is on record?
A: The outcome was “inactive”.

Q: How did the outcome turn out when `ClC(Cl)(Cl)c1ccccc1` was run?
A: The outcome was “inactive”.

Q: Which outcome does the source give for `Clc1ccc(Oc2ccccc2)cc1` here?
A: Its outcome is “inactive”.

Q: For `Cn1[nH]nnc1=S`, which outcome is on record?
A: The outcome was “inactive”.

Q: `CCOC(=O)c1ccccc1N` was tested. Which outcome did it give?
A: Its outcome is “inactive”.

Q: How did the outcome turn out when `N#Cc1cc([N+](=O)[O-])ccc1N` was run?
A: The outcome was “inactive”.

Q: Which outcome does the source give for `Cc1ccc2c(c1N)C(=O)c1ccccc1C2=O` here?
A: The outcome was “inactive”.
